“And” between values parts separate entries of the source, which are not always exact repeats. Equal values may be shown once. Out of some 150,000 compounds screened, about 6,500 (4.3%) were called active. Roughly 12% stayed inconclusive and do not appear here. The entries come from a sample that favours actives as a whole. Values without a mark were called inactive. Calls follow the shape of the dose curve; as a rule, active = well fitted inhibition curve with a large enough effect (not every such curve was filed as active); inconclusive = small, poorly fitted or top-dose-only effect, or another doubt; inactive = no such curve, though single readings can be large or run the other way.
What follows are compounds tested against 15-hydroxyprostaglandin dehydrogenase [NAD(+)] (Homo sapiens) (UniProt P15428) (assay: qHTS Assay for Inhibitors of HPGD (15-Hydroxyprostaglandin Dehydrogenase)). Settings: purified HPGD, NADH fluorescence kinetic, PGE2 substrate; activity change, negative = inhibition: active compounds read low.
Source text: Human 15-Hydroxyprostaglandin dehydrogenase (HPGD) catalyzes the inactivation of prostaglandin E2, and plays a major role in cancer biology by antagonizing the oncogenic potential of cyclooxygenase type 2 (COX2). Assays are available, based on absorbance/fluorescence increase of NADH with the substrate 15-OH prostaglandin E2. References 1. Myung SJ, Rerko RM, Yan M, Platzer P, Guda K, Dotson A, Lawrence E, Dannenberg AJ, Lovgren AK, Luo G, Pretlow TP, Newman RA, Willis J, Dawson D, Markowitz SD. 15-Hydroxyprostaglandin dehydrogenase is an in vivo suppressor of colon tumorigenesis. […] 2. Yan M, Rerko RM, Platzer P, Dawson D, Willis J, Tong M, Lawrence E, Lutterbaugh J, Lu S, Willson JK, Luo G, Hensold J, Tai HH, Wilson K, Markowitz SD. 15-Hydroxyprostaglandin dehydrogenase, a COX-2 oncogene antagonist, is a TGF-beta-induced suppressor of human gastrointestinal cancers. Proc Natl Acad Sci U S A. 2004 Dec 14;101(50):17468-73. 3. Yang L, Amann JM, Kikuchi T, Porta R, Guix M, Gonzalez A, Park KH, Billheimer D, Arteaga CL, Tai HH, Dubois R, Carbone DP, Johnson DH. Inhibition of Epidermal Growth Factor Receptor Signaling Elevates 15-Hydroxyprostaglandin Dehydrogenase in Non-Small-Cell Lung Cancer. Cancer Res. 2007 Jun 15;67(12):5587-5593. Inhibition of HPGD activity was screened by utilizing prostaglandin as an electron donor and NAD+ as an electron acceptor/cofactor. An increase in the fluorescence intensity due to conversion of NAD+ to NADH was used to measure the enzyme activity. NIH Chemical Genomics Center [NCGC] Structural Genomics Consortium [SGC]
Buffer: 50 mM Tris-HCl, 0.01% Tween 20, pH 8. Enzyme Buffer: 50 mM Tris-HCl, 0.5 mM NAD+ and 0.01% Tween 20, pH 8. Reagents/Controls: Buffer in columns 3 and 4 as negative control (no enzyme). Substrate/cofactor solution: 1 mM NAD+ and 30 uM prostaglandin (Sigma, prostaglandin E2, # P5640) final concentrations dispensed throughout the plate. Enzyme: 20 nM HPGD final concentration in columns 1, 2, 5-48. Column 1 and 2 is neutral (100% activity). A titration of control inhibitor GW5074 (G6416 Sigma-Aldrich, St. Louis, MO) top concentration 10 mM in DMSO, then 1:2 dilution for a total of 16 concentrations in duplicate) was pin-transferred into column 2. Assay Steps: Three uL of enzyme were dispensed to 1536-well Greiner black solid bottom plates. Compounds and control inhibitor (23 nL) were transferred via Kalypsys PinTool. The plates were incubated for 15 min at room temperature, and then 1 uL of substrate/cofactor solution was added to start the reaction. The plates were immediately transferred to and read 5 times every 30 seconds on ViewLux High-throughput CCD imager (Perkin-Elmer) using 360 nm excitation and 450 nm emission fluorescence protocol. The fluorescence intensity difference between the last and the first time points was used to compute reaction progress.
% is scaled to controls: 0 for no effect and ±100 for the full control effect; potency is read from the fitted curve at half-maximal effect.

Chain of 15-hydroxyprostaglandin dehydrogenase [NAD(+)] (Homo sapiens) (P15428 whole entry, looked up): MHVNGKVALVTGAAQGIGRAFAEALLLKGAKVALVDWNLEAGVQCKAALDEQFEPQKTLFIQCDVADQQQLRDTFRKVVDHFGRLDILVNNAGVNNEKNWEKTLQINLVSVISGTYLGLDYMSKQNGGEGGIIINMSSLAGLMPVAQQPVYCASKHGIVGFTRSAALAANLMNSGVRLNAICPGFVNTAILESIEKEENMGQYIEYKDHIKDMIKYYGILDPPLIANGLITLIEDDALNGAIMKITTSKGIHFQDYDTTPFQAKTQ

Structure (SMILES)	activity change, negative = inhibition	Potency
CCC(=NCCc1ccccc1)c1c(O)n(C2CCCCC2)c(=O)[nH]c1=O	-16.1%	
Cc1cccc(-n2c(C)nc3cc(C(=O)N4CCC5(CC4)OCCO5)ccc32)c1		14.1 µM (active)
Cc1cccc2c3c(ccc12)C1=C(C(=O)C3=O)C(C)CO1 (configuration not stated)		17.8 µM (active)
CCC1(c2ccccc2)C(=O)NC(=O)N(C)C1=O (configuration not stated)	-4.89%	
CC12CN3CC(C)(CN(C1)C3c1cccs1)C2 (configuration not stated)	-2.07%	
OC(Cn1c2ccccc2c2ccccc21)C[n+]1ccccc1 (configuration not stated)	-3.99%	
CC(C)CC(C)Nc1ccc(Nc2ccccc2)cc1 (configuration not stated)	-6.53%	
CC(=O)c1c(O)c(C)c(O)c(Cc2c(O)c3c(c(C(=O)/C=C/c4ccccc4)c2O)OC(C)(C)C=C3)c1O	-19.2% and -15.4%	
CC(=O)NBr	-7.45%	
CCC(=NCc1ccco1)c1c(O)n(Cc2ccccc2)c(=O)[nH]c1=O		15.8 µM (active)
Cc1cc(-c2n[nH]c(=S)n2-c2ccc(C)c(C)c2)no1		5.62 µM (active)
NCC[Se][Se]CCN		2.82 µM (active)
CN[C@@H]1C[C@H]2O[C@@](C)([C@@H]1OC)n1c3ccccc3c3c4c(c5c6ccccc6n2c5c31)C(=O)NC4	-25.7%	
O=[N+]([O-])c1ccc(Cl)c(Cl)c1	-4.16%	
Cc1nc2nc(C)c(CCC(=O)N3CCC4(CC3)OCCO4)c(C)n2n1	-4.62%	
CCCCC/C=C\C/C=C\C/C=C\CCCCCCC(=O)NCCO	-7.26% and -18.7%	
O=C(c1cc(-c2ccncc2)nc2ccccc12)N1CCC2(CC1)OCCO2	-3.06%	
CC(C)N(CC#CCC1(O)c2ccccc2-c2ccccc21)C(C)C	-8.59%	
COc1ccc(S(=O)(=O)NCc2ccc(C(=O)N3CCC4(CC3)OCCO4)cc2)cc1	-19.1%	
COC(=O)c1ccc2[se]c(CC3CCCCC3)c(I)c2c1	-2.23%	
CC(C)(O)/C=C\C(=O)[C@](C)(O)[C@H]1[C@H](O)C[C@]2(C)[C@@H]3CC=C4[C@@H](C=C(O)C(=O)C4(C)C)[C@]3(C)C(=O)C[C@@]12C	-9.86%	
CCC/C(=N\O)c1c[nH]c2ccccc12	-17.4%	
COC1=C[C@]23CCCN2CCc2cc4c(cc2[C@@H]3[C@@H]1O)OCO4	-6.42%	
O=C1/C(=C\c2ccc3c(c2)OCO3)N2CCC1CC2		25.1 µM (active)

Structure (SMILES)	activity change, negative = inhibition	Potency
CCNC[C@H](O)c1cccc(O)c1	-6.69%	
CCN1C[C@@]2(COC)CC[C@H](OC)[C@]34[C@@H]1[C@]1(OCO[C@@]15C[C@@H](OC)C1C[C@H]3[C@H]5[C@@H]1OC)[C@H](O)[C@@H]24	-0.114%	
CCCCn1c(O)c(C(CC)=NCc2ccco2)c(=O)[nH]c1=O	1.83%	
O=C(NCc1cccs1)c1ccc(Br)o1		20 µM (active)
CC(=O)O[C@H]1CC[C@@]2(C)[C@@H](CC[C@H]3[C@H]2CC(=O)[C@]2(C)[C@@H]3C[C@@H](N3CC3)[C@H]2C(C)=O)C1	-8.48%	
CCC(C)C(=O)O[C@@H]1C[C@@]2(C)C(c3ccoc3)OC(=O)CC23OC2(C)O[C@@]14[C@@]1(C)C(CC(=O)OC)C5(C)CC1(O)C(O)(C5OC(=O)C1(C)OC1C)C(OC(C)=O)[C@@]34O2 (some centres not stated)	-23.2%	
C1CC[C@H]([C@@]23C[C@H](C[C@H]4CCCN[C@H]42)[C@@H]2CCCCN2C3)NC1	-4.36%	
O=C(OCC1O[C@@H](OC(=O)c2cc(O)c(O)c(O)c2)[C@@H](OC(=O)c2cc(O)c(O)c(O)c2)[C@@H](OC(=O)c2cc(O)c(O)c(O)c2)[C@@H]1OC(=O)c1cc(O)c(O)c(O)c1)c1cc(O)c(O)c(O)c1 (some centres not stated)		10 µM (active)
CC(=O)OC1C2CCC3C1(CC(O)[C@@]1(O)[C@@H](CC(O)C1(C)C)[C@]3(C)O)C[C@@]2(C)O (some centres not stated)	-0.742%	
CNCC[C@H](Oc1ccc(C(F)(F)F)cc1)c1ccccc1	-9.03% and -8.03% and -3.66%	
CC(C)(O)c1[se]c2ccccc2c1I	-24.2%	
O=C(C1CC(=O)N(C2CCCC2)C1)N1CCC2(CC1)OCCO2 (configuration not stated)	6.18%	
CCN1C[C@]2(C)CC[C@H](O)[C@@]34[C@@H]5CC6[C@@H](OC)C[C@@](O)([C@@H]5[C@@H]6O)[C@H](C[C@@H]23)[C@H]14	-6.3%	
Cc1ccc(Cn2c(C)c3cnn(CC(=O)N4CCC5(CC4)OCCO5)c(=O)c3c2C)cc1	-21.8%	
COC1=C[C@@H]2[C@@H]3Cc4ccc(OC)c(O)c4[C@]2(CCN3C)CC1=O	-2.46%	
O=c1c2ccccc2nc(-c2ccc(Cl)cc2Cl)n1-c1ccncc1	-1.06%	
Cc1ccnc(-n2c(C)cc(/C=C3\C(=O)NC(=S)N(C)C3=O)c2C)c1		20 µM (active)
Cc1nc2ccccn2c1P(=S)(N1CCCCC1)N1CCCCC1	-26.7%	
C=CCN1CCC23c4c5ccc(O)c4O[C@H]2C(=O)CC[C@@]3(O)C1C5 (some centres not stated)	-13.3%	
Cc1ccc(N2C(=O)NC(=O)C(CCc3ccncc3)(Cc3cccc(Cl)c3Cl)C2=O)cc1 (configuration not stated)	-5.28%	
c1ccc(Cc2nn3c(Cn4cnc5ccccc54)nnc3s2)cc1		7.08 µM (active)
Cc1cccc([C@H](C)c2cnc[nH]2)c1C	-10.2%	
NCCc1c[nH]c2ccc(O)cc12	-4.55% and -5.27% and -12.4%	
